Test [1] in a line: ATG_TCF_b_cat_CIS: Attagene CIS-FACTORIAL HepG2 Assay for human T-Cell-Factor with beta-catenin (TCF/b-cat) (AID 2282965). Conditions: HepG2 TCF/beta-catenin cis-reporter transcription, actives raise or lower the signal. The procedure, abridged: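 HepG2 cells transiently transfected with multiple cis-promoter-regulated reporter transcription units, so endogenous transcription factor activity is measured. Reporter mRNA read 24 hours after dosing by RT-PCR, fluorescent labelling and capillary electrophoresis; bidirectional fitting against DMSO.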

The nature of test [2]: ATG_TAL_CIS: Attagene CIS-FACTORIAL HepG2 Assay for human TAL Basal Promoter (AID 2282966).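 Further: background control endpoint measuring basal TAL promoter reporter mRNA not a specific factor.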 The settings on record: HepG2 Attagene cis-factorial TAL promoter reporter; actives raise or lower the signal. The procedure, abridged:
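Basal-promoter background-control endpoint from a multiplexed HepG2 reporter panel. Cells were exposed 24 h, then reporter mRNA was read by RT-PCR/CE fluorescence and fitted in both directions relative to DMSO.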

Test [3] can be described thus: ATG_TGFb_CIS: Attagene CIS-FACTORIAL HepG2 Assay for human Transforming Growth Factor (TGF) (AID 2282967). The settings on record: HepG2 Attagene CIS TGFb reporter, mRNA transcription; actives raise or lower the signal. The method in brief:
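Liver HepG2 line, cis-factorial reporter panel, 24 h dosing. Quantitation: RT-PCR products labeled with 6-FAM, cut with HpaI, resolved by capillary electrophoresis; DMSO-referenced bidirectional analysis.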

Test [4] can be described thus: ATG_VDRE_CIS: Attagene CIS-FACTORIAL HepG2 Assay for human Vitamin D Receptor Element (VDRE) (AID 2282968). The settings on record: HepG2 VDRE cis-reporter transcription, actives raise or lower the signal. The procedure, abridged:
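Transfected HepG2 reporter cells, chemical treatment 24 h. RNA isolated, cDNA amplified with reporter-specific primers, products analysed by capillary electrophoresis. Endpoint fitted in both directions versus DMSO.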

For test [5], the target named is Nuclear receptor subfamily 1 group I member 3 (Homo sapiens) (UniProt Q14994). Kind of test: ATG_CAR_TRANS: Attagene TRANS-FACTORIAL HepG2 Assay for human Constitutive Androstane Receptor (CAR) (AID 2282969; active means hit-call score of the fitted dose curve at least 0.9, where 1 is the maximum;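 further: activators raise reporter mRNA above DMSO so AC50 marks induction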). The settings on record: HepG2 Attagene TRANS-FACTORIAL CAR reporter. The method in brief:
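Steps: transient transfection of HepG2 with multiple GAL4-UAS reporter units; 24 h compound incubation; RNA isolation, RT-PCR, 6-FAM primer extension, HpaI digest; capillary electrophoresis. Gain-of-signal relative to DMSO negative control.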

Test [6] concerns the target Steroid hormone receptor ERR1 (Homo sapiens) (UniProt P11474). The test is described as follows: ATG_ERRa_TRANS: Attagene TRANS-FACTORIAL HepG2 Assay for human Estrogen-Related Receptor alpha (ERRa) (AID 2282971; active means hit-call score of the fitted dose curve at least 0.9, where 1 is the maximum). The settings on record: HepG2 Attagene TRANS reporter, ERRa transactivation. The method in brief: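 HepG2 cells transiently transfected with GAL4-UAS reporter units and chimeric NR-Gal4 constructs; after 24 hour compound incubation, reporter mRNA quantified by RT-PCR, fluorescent labelling and capillary electrophoresis, gain of signal versus DMSO.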

Test [7] concerns the target X-box-binding protein 1 (Homo sapiens) (UniProt P17861). Kind of test: ATG_Xbp1_CIS: Attagene CIS-FACTORIAL HepG2 Assay for human X-box Binding Protein 1 (XBP1) (AID 2282972). The settings on record: HepG2 XBP1 cis-element reporter, Attagene multiplex; actives raise or lower the signal. The method in brief:
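Human hepatoma HepG2, cis-element reporter system, 24 h treatment; mRNA quantified by RT-PCR/CE fluorescence; fit relative to DMSO.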

The nature of test [8]: ATG_M_19_TRANS: Attagene TRANS-FACTORIAL HepG2 Assay for M19 Transcription Factor (Internal Marker) (AID 2282974; active means hit-call score of the fitted dose curve at least 0.9, where 1 is the maximum). The settings on record: HepG2 Attagene TRANS-FACTORIAL M19 internal marker reporter. The method in brief: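 Background-control readout: after 24 h chemical exposure of transfected HepG2 carrying GAL4-driven reporter units, RNA was reverse-transcribed, amplified, fluorescently labeled and sized by capillary electrophoresis; gain-of-signal fit against DMSO.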

Test [9] is described as follows: ATG_GAL4_TRANS: Attagene TRANS-FACTORIAL HepG2 Assay for GAL4 (Internal Marker) (AID 2282976; active means hit-call score of the fitted dose curve at least 0.9, where 1 is the maximum). The settings on record: HepG2 Attagene TRANS GAL4 internal marker reporter. The procedure, abridged: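 Background-control readout: GAL4-UAS reporter transcript in transiently transfected HepG2 cells after 24 h compound exposure. Measured by RT-PCR, 6-FAM primer extension, HpaI digest and capillary electrophoresis; gain-of-signal fit versus DMSO.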

Test [10] addresses Estrogen receptor (Homo sapiens) (UniProt P03372). The test is described as follows: ATG_ERa_TRANS: Attagene TRANS-FACTORIAL HepG2 Assay for human Estrogen Receptor alpha (ERa) (AID 2282970; active means hit-call score of the fitted dose curve at least 0.9, where 1 is the maximum). The settings on record: HepG2 Attagene TRANS ERa GAL4 reporter, mRNA. The method in brief:
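Gal4-fusion ERa transactivation, measured as reporter transcript level in transiently transfected HepG2 cells. Exposure 24 h; RT-PCR plus capillary electrophoresis with fluorescence detection.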

Inconclusive results are not listed. Activity calls are given as the source filed them. How the source made its calls, unless noted: active means hit-call score of the fitted dose curve at least 0.9, where 1 is the maximum; inactive means score below 0.9.

The term AC50 denotes the midpoint of the concentration-response curve, whichever way the signal moves.

Sequence of Estrogen receptor (Homo sapiens) (P03372 whole entry, looked up, the tested form may be a part): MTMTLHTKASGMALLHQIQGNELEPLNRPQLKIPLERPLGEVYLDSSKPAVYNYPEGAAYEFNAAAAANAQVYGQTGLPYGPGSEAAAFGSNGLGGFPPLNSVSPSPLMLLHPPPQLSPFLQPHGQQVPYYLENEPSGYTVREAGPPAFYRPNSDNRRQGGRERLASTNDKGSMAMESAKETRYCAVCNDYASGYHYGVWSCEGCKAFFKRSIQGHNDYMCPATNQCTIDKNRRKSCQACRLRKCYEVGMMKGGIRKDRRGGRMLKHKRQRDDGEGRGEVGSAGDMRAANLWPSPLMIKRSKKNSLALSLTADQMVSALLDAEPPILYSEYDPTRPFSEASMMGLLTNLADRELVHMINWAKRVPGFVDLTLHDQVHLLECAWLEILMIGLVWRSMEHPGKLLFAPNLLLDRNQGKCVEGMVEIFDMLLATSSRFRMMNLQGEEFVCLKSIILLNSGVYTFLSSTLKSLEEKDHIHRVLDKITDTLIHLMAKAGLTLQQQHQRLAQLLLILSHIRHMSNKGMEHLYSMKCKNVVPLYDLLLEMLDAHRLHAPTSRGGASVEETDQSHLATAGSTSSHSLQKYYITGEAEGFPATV
Sequence of Steroid hormone receptor ERR1 (Homo sapiens) (P11474 whole entry, looked up, the tested form may be a part): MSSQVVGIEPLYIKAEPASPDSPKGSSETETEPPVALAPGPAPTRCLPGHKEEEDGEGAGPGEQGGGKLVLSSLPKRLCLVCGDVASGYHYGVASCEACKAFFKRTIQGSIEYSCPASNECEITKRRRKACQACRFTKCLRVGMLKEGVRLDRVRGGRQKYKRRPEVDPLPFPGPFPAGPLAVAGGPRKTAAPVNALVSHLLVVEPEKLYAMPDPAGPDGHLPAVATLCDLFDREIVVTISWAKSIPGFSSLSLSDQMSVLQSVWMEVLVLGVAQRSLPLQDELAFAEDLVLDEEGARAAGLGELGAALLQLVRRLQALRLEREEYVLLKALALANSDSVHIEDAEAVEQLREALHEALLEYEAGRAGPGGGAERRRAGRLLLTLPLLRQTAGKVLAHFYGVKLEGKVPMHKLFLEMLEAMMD
Sequence of X-box-binding protein 1 (Homo sapiens) (P17861 whole entry, looked up): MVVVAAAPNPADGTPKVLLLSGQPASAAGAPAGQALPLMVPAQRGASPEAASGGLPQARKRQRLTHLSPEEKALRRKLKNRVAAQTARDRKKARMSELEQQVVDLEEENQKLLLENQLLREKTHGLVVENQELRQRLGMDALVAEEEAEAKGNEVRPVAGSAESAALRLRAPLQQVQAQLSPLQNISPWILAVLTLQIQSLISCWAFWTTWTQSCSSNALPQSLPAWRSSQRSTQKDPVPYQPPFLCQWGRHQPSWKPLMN
Sequence of Nuclear receptor subfamily 1 group I member 3 (Homo sapiens) (Q14994 whole entry, looked up, the tested form may be a part): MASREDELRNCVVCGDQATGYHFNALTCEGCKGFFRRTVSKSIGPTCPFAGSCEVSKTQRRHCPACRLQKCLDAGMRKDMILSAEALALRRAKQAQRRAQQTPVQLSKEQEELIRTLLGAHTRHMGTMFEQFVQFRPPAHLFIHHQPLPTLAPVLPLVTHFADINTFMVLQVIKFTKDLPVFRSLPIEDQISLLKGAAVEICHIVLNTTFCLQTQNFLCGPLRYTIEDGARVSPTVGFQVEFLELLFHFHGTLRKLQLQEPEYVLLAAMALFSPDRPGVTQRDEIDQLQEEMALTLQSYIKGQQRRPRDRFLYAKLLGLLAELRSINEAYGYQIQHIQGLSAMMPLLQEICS

Consider `OCC(F)(F)C(F)(F)C(F)(F)F`, for which the molecule was called inactive in [1], in test [2], in test [3], in test [4], in [5] and in test [6]. Besides, the outcome in test [7], in test [8] and in [9] was inactive.
Consider `Nc1ccc(S(=O)(=O)Nc2nccs2)cc1`, for which the outcome in test [1], in [2], in [3], in test [4], in test [10] and in test [6] was inactive. Besides, the call in test [7], in [8] and in test [9] was inactive.
As for `C=C(C)C(=O)OCCC(F)(F)C(F)(F)C(F)(F)C(F)(F)C(F)(C(F)(F)F)C(F)(F)F`, the result in test [1], in test [2], in [3], in test [4], in test [5] and in test [7] was inactive. Also, the outcome in [8] was inactive. Besides, in test [10], the AC50 was 7.49 µM (active).
For the molecule `FC(F)(F)C(F)(F)CNCC(F)(F)C(F)(F)F`, the molecule was classed as inactive in test [1], in [2], in test [3], in test [4], in test [5] and in [10]. The molecule was classed as inactive in test [7], in test [8] and in test [9].
In the case of `O=C(Cl)C(F)(F)C(F)(F)C(F)(F)C(F)(F)C(F)(F)C(F)(F)C(F)(F)C(F)(F)F`, the half-maximal activity concentration (AC50) in test [1] is 33.4 µM (active); in test [4], 52.2 µM (active); in [10] it was 25.5 µM (active); in test [7], 41.9 µM (active). The molecule was called inactive in test [2], in test [5] and in test [6].
`FC(F)(I)C(F)(F)C(F)(F)C(F)(F)I`: the molecule was classed as inactive in test [1], in test [2], in [3], in [4], in test [5] and in [7]. Moreover, the call in test [8] and in test [9] was inactive. Further, in test [10], the concentration at half-maximal activity (AC50) was 0.299 µM (active).
Consider `c1ccc(-c2ccccc2-c2ccccc2)cc1`, for which the call in test [1], in test [2], in test [3], in [4], in test [5] and in [7] was inactive. For the same molecule, the molecule was called inactive in test [8]. Besides, the concentration at half-maximal activity (AC50) in [10] was 2.75 µM (active).
Consider `COC(=O)CCC(F)(F)C(F)(F)C(F)(F)C(F)(F)F`, for which the outcome in [1], in test [2], in [3], in test [4], in [5] and in test [7] was inactive. The result in [8] and in [9] was inactive. For the same molecule, the AC50 in [10] was 5.85 µM (active).
For `C(=C(c1ccccc1)c1ccccc1)c1ccccc1`, the molecule was classed as inactive in test [1], in [2], in test [4], in [5], in test [7] and in test [8]. For the same molecule, the molecule was classed as inactive in test [9]. The values for the half-maximal activity concentration (AC50) in test [3] and in [10] were 100 µM (active) and 0.0329 µM (active), respectively.
As for `O=C(C=Cc1ccccc1)OCC=Cc1ccccc1`, the outcome in test [1], in [2], in test [3], in [4], in test [5] and in [7] was inactive. Besides, the molecule was classed as inactive in test [8] and in [9]. In addition, the AC50 in test [10] was 18 µM (active).
As for `OCC(F)(F)C(F)(F)C(F)(F)C(F)(F)C(F)(F)C(F)(F)F`, the molecule was called inactive in test [1], in [3], in test [4], in test [5], in test [10] and in test [7]. Further, the call in test [8] and in test [9] was inactive. Besides, the concentration at half-maximal activity (AC50) in [2] was 239 µM (active).
Take `CCC(=O)OCCc1ccccc1`: the outcome in test [1], in test [2], in [3], in test [4], in test [5] and in [10] was inactive. In addition, the molecule was called inactive in [7], in [8] and in test [9].
Take `O=C(O)C(F)(F)C(F)(F)C(F)F`: the outcome in test [1], in [2], in test [3], in test [4], in test [5] and in test [10] was inactive. Besides, the call in test [7], in test [8] and in [9] was inactive.
For the molecule `CC(Cc1ccc(O)c(O)c1)C(C)Cc1ccc(O)c(O)c1` (centres undefined), the AC50 in test [1] is 18.7 µM (active); in test [2], 6.72 µM (active); in [4], 5.93 µM (active); in test [10], 9.13 µM (active); in test [7], 14.4 µM (active). The molecule was called inactive in [3], in test [5], in test [8] and in test [9].
With `Nc1cc(Cl)c(N)c(Cl)c1`, the molecule was called inactive in [1], in [2], in test [3], in test [4], in [5] and in test [10]. The outcome in [7], in test [8] and in [9] was inactive.
As to `CCCCC(CC)COP(=O)(O)OCC(CC)CCCC` (centres undefined), the figures for the AC50 in test [1] and in test [4] were 42.7 µM (active) and 27.6 µM (active), respectively. For the same molecule, the molecule was classed as inactive in [2], in [3], in test [5], in test [10], in test [7] and in test [8].

The values above are taken from PubChem BioAssay (EPA / NIEHS).
